Data published in PubChem BioAssay AID624351 (Southern Research Specialized Biocontainment Screening …, 2012).
Out of some 2,400 compounds screened, about 1,400 (58%) were called active.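 How the source made its calls: active means inhibition of 30% or more at any tested dose; inconclusive means primary hits over the limit that were never retested; inactive means the rest.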 The set was probably picked from earlier hits. The list shows a part of the results.

assay: ADP Hunter readout inhibition without MgcRacGAP – biochemical, coupled enzyme counter-screen, artefact control for MgcRacGAP inhibitor project, dose response (AID 624351); conditions: fluorescence, no MgcRacGAP; series mostly up to 80 µM;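 further: signal is the ADP detection kit reading of free GDP without any GAP enzyme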

SMILES	IC50
C[N+](C)(C)CCC(=O)N1C/C(=C/c2ccccc2)C(=O)/C(=C\c2ccccc2)C1	inactive
COc1ccc(CN2CCN(C(=O)CC(C)C)CC2)cc1OC	inactive
COc1cccc2cc(C(=O)Oc3ccc(NC(C)=O)cc3)c(=O)oc12	inactive
CCOc1cc(/C=C2\CN(CC)C/C(=C\c3ccc(O)c(OCC)c3)C2=O)ccc1O	61.9 µM (active)
Oc1ccc(/C=N/NC(=S)NCCN2CCOCC2)c(O)c1	20.9 µM (active)
COc1cc(CNc2ccc3[nH]c(=O)[nH]c3c2)ccc1OCc1ccccc1	inactive
C=CCSC1=N/C(=C\C=C\c2ccco2)C(=O)S1	inactive
COc1cc(/C=C2\SC(=Nc3c(C)n(C)n(-c4ccccc4)c3=O)NC2=O)ccc1O	44.4 µM (active)
Nc1ccc2nc(N)sc2c1	11 µM (active)
CN(C)/C=C/c1oc2ccc(O)cc2c1[N+](=O)[O-]	14.2 µM (active)
Oc1ccc(N2CCN(C(c3cccs3)c3nnnn3CCc3ccccc3)CC2)cc1 (centres undefined)	45.2 µM (active)
COc1cc(OC)c(OC)cc1/C=N/N(C)c1ccccc1	56.4 µM (active)
CCN=C1S/C(=C\c2ccc(O)c(OCC)c2)C(=O)N1CC	39 µM (active)
COc1ccc(OC)c2c(C)c(C)[nH]c12	28.7 µM (active)
CC(CCN1CCN(CCO)CC1)c1ccccc1 (centres undefined)	inactive
Cc1nc2ccc(-c3nc4ccc(N)cc4[nH]3)cc2[nH]1	58.5 µM (active)
O=C1NC(=S)S/C1=C\C=C\c1ccc([N+](=O)[O-])o1	inactive
CCOCCCNCC(=O)NCC1CCCCC1	inactive
Cc1ccccc1OCCn1c(=S)[nH]c2c(N)ncnc21	68.2 µM (active)
COCCNC(=O)COc1ccc(Nc2ccccc2)cc1	62.8 µM (active)
O=S(=O)(c1ccc2ccccc2c1)N1CCN(c2ccc(O)cc2)CC1	39.5 µM (active)
COc1cc(/C=C/C(=O)OCC(=O)NCC2CCCCC2)ccc1O	35.4 µM (active)
CN1CCc2c1nc1ccccc1c2NC(=O)CN1CCCC1	inactive

SMILES	IC50
COc1cc(NC(=O)COC(=O)/C=C/c2ccc(O)c(OC)c2)cc(OC)c1	36.1 µM (active)
CC1(C)CC(=O)C(C(C2=C(O)CC(C)(C)CC2=O)c2cccs2)C(=O)C1 (centres undefined)	inactive
COc1cc(/C=C/C(=O)OCC(=O)NNC(=O)c2cc(Cl)ccc2OC)ccc1O	55.8 µM (active)
Cc1cc(-c2n[nH]c(=S)n2/N=C/c2cccs2)n[nH]1	78.7 µM (active)
CN(C)C(=S)N=c1ssc(=S)n1Cc1ccccc1	inactive
COc1ccc2nc(/N=C(\N)NC(=O)N3c4ccccc4Sc4ccccc43)nc(C)c2c1	inactive
CC(C)c1ccc(/C=N/N2CCCCC2)cc1	inactive
COCCCn1c(=S)[nH]c2sc3c(c2c1=O)CCCC3	30.9 µM (active)
CCN1CCN(CC(=O)Nc2cc(C(F)(F)F)ccc2OCCOC)CC1	inactive
COc1ccc(NC2CCCN(C(=O)COc3ccc(C(C)=O)cc3)C2)cc1 (centres undefined)	74.9 µM (active)
O=C1NC(=S)S/C1=C\c1cc(Cl)cc(Cl)c1O	inactive
COc1ccc(CNc2ccc(N3CCN(C(C)=O)CC3)cc2)cc1OC	15.1 µM (active)
COc1ccc(CN2CCN(CCSc3ccc(C)cc3)CC2)c(OC)c1OC	inactive
Cc1cc(/C=C2\SC(=S)NC2=O)cc(C)c1O	29.1 µM (active)
O=[N+]([O-])c1cccc(S(=O)(=O)N/N=C/c2ccc(O)cc2)c1	45.2 µM (active)
O=C(Nc1ccc(N2CCCCCC2)cc1)c1ccc[nH]1	38.8 µM (active)
C=CCN1C(=O)CSC1=Nc1ccc(O)cc1	28.9 µM (active)
O=C(O)c1ccccc1NS(=O)(=O)c1ccc(N/N=C/c2ccc(O)c(O)c2)c([N+](=O)[O-])c1	69.8 µM (active)
CC1CCN(CC(=O)Nc2ccc(S(=O)(=O)NC3CC3)cc2)CC1	inactive
O=C(CN1CCCCCC1)NN(Cc1ccccc1)c1ccccc1	inactive
Nc1ccc(Cn2ccc3c4c(N)nc(N)nc4ccc32)cc1	inactive
COc1cc(CNCCNC(=O)c2nonc2N)ccc1OCc1ccc(Cl)cc1	inactive
Cc1ccc(S(=O)(=O)N2CCCCC2)cc1NC(=O)CNCc1ccco1	inactive

SMILES	IC50
O=c1oc2cc(O)ccc2c2oc3cc(O)ccc3c12	54.1 µM (active)
NSc1nc(N)c2nc(-c3ccccc3)c(-c3ccccc3)nc2n1	inactive
CCOc1cc(CNc2ccc(N3CCOCC3)cc2)cc(Br)c1OCC	16.9 µM (active)
O=C1c2cccc(NCCNCCO)c2C(=O)c2cccc(NCCNCCO)c21	inactive
Cc1nc(C)c(CC(=O)N/N=C/c2ccc(O)cc2)c(=O)[nH]1	75.8 µM (active)
CCOC(=O)N/N=C/c1ccc(N(CC)CC)cc1O	81.2 µM (active)
COc1ccc(NCC(O)Cn2c(C)c(C)c3ccccc32)cc1 (centres undefined)	66.8 µM (active)
COCCNCC(=O)Nc1ccc(C)c(S(=O)(=O)N2CCCCC2)c1	inactive
O=[N+]([O-])c1ccc(N/N=C/c2ccc[nH]2)cc1	41.1 µM (active)
COC1=C/C(=C/c2c(N)n3cc(C)sc3nc2=O)C=CC1=O	82 µM (active)
Oc1ccc(/C=N/Nc2nccnc2Cl)c(O)c1	12.8 µM (active)
Cc1cc(NCCCCCCCNc2cc(C)nc3cc([N+](=O)[O-])ccc23)c2ccc([N+](=O)[O-])cc2n1	inactive
CC1=NN(c2ccc(C(=O)O)cc2)C(=O)/C1=C\c1ccc(OC(=O)c2cccs2)cc1	inactive
OCCN1CCN(C(=S)Nc2cccc(C(F)(F)F)c2)CC1	inactive
COc1cccc(NS(=O)(=O)c2ccc3c(c2)C2C=CCC2C(c2ccc(C(=O)O)cc2)N3)c1 (centres undefined)	inactive
Cc1ccccc1CN1CCN(C(=O)c2cccc3ccccc23)CC1	inactive
O=C(NC(NC(=S)Nc1ccc(Cl)c(Cl)c1)C(Cl)(Cl)Cl)c1ccco1 (centres undefined)	inactive
CCOC(=O)C1CCN(Cc2ccc(-c3ccccc3)cc2)CC1	inactive
CC(=O)N1CCN(CC(O)COc2ccc(Br)cc2)CC1 (centres undefined)	inactive
CN(C)c1ccc(N=Cc2nc(-c3ccccc3)oc2OC(=O)c2cccc(Cl)c2)cc1	inactive
O=C(/C=C\c1ccco1)c1ccc(NC(=O)c2ccco2)cc1	inactive
COc1ccc(NC2CCCN(C(=O)c3cccc(N(C)C)c3)C2)cc1 (centres undefined)	74.8 µM (active)
O=C(COc1ccccc1)NCC(=O)N/N=C/c1ccc(O)cc1O	66.1 µM (active)
